Hits are enriched below; roughly 6.9% of the tested compounds scored in any of these assays.
IL1B secr inh: inhibitors of inflammasome signaling (IL-1 beta secretion) | THP-1 LPS/ATP IL-1B secretion, AlphaLISA, 16 h; stronger effect = lower value | 4.7% of 360,000 active | activity change, % at 57.5 µM; in the data active = activity change below about -50%; inconclusive = mostly about -30% to -49%; also: % is scaled to controls: 0 for no effect and ±100 for the full control effect
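Secreted IL-1B measured by AlphaLISA bead assay after 16 h compound exposure of THP-1 cells; compounds (final up to 57.5 uM) added 1 h before LPS (250 ng/mL) and ATP (1.25 mM) stimulation; lower signal means less secretion.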
Vif-APOBEC3G blk: inhibitors of Vif-APOBEC3G interaction | Potency, µM (highest dose often 46.1 µM), inactives show at the highest dose activity, negative = active, actives largely listed as inhibitors | Q9HC16 | 0.076% of 410,000 active | HeLa A3G-eYFP + Vif (tagged APOBEC3G with the HIV-1 protein that degrades it), YFP fluorescence, overnight; also: potency is read from the fitted curve at half-maximal effect; % is scaled to controls: 0 for no effect and ±100 for the full control effect; nearly all actives have a fitted effect of over 60% in size
Target sequence (Q9HC16 whole entry, looked up): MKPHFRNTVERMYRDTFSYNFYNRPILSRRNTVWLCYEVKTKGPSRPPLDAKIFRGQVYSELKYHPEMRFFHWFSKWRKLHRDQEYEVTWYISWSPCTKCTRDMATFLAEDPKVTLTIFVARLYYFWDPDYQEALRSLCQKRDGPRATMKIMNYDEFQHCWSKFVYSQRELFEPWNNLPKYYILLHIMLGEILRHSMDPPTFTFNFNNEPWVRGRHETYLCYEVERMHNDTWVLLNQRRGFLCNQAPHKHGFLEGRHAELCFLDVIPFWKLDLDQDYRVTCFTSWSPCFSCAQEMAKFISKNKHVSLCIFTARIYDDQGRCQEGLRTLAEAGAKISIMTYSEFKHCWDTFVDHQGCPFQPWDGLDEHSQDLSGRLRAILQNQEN
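Read-out is eYFP fluorescence (Ex 488/Em 500-530) from Vif-expressing HeLa A3G-eYFP cells; more signal means A3G escaped Vif-mediated degradation. Cells plated overnight, compound pinned in, incubated overnight at 37 deg C.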
Vif-A3F inh: inhibitors of Vif-A3F interaction; HeLa A3F-eYFP + Vif (tagged APOBEC3F with the HIV-1 protein that degrades it), YFP fluorescence increase; AID 602313; Potency, µM (titrated, usually from 46.1 µM), for the others: at the top dose activity, negative = active; 0.2% of 390,000 active; also: potency is read from the fitted curve at half-maximal effect; % of control where 0% means no effect; nearly all actives have a fitted effect of over 65% in size
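HeLa cells stably expressing A3F-eYFP plus Vif, plated and incubated overnight at 37 deg C, then exposed to compounds overnight at 37 deg C. Blocked degradation read as raised yellow fluorescence (Ex 488/Em 500-530).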
MCF10A rerep: inducers of DNA re-replication in MCF 10A breast cells; MCF 10A DNA re-replication, Hoechst nuclear intensity, 48 h; Potency, µM (titrated, usually from 46.1 µM), for the others: top-dose activity, positive = re-replication, hits mostly activators; 2.9% of 350,000 active; also: potency is read from the fitted curve at half-maximal effect; % of control where 0% means no effect; nearly all actives have a fitted effect of over 50% in size
SW480 rereplic: induces DNA re-replication in SW480 colon adenocarcinoma cells; 1.8% of 340,000 active; SW480 DNA re-replication, Hoechst DNA content imaging, 48 h; Potency, µM (series often up to 46.1 µM), for the others: at the highest dose re-replication activation, actives largely listed as activators; also: potency is read from the fitted curve at half-maximal effect; % of control where 0% means no effect; nearly all actives have a fitted effect of over 55% in size
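250 cells/well; 23 nL cpd via pin tool; 48 hr, 37 C, 5% CO2; Hoechst 40 min; imager read of total nuclear intensity, ex 405/em 500-530 nm.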
Giardia killer: Giardia lamblia killing; AID 540267; activity change, % at 7.66 µM, hits read low; Giardia lamblia trophozoite viability; 0.15% of 340,000 active; in the data active = activity change below about -80%; inconclusive = between about -30% and that limit;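 also: parasites exposed to compound for two days anaerobically before the ATP read; % is scaled to controls: 0 for no effect and ±100 for the full control effect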
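Killing of trophozoites was scored by loss of ATP luminescence after a 48 hrs anaerobic exposure to compounds at 37 deg C, using 100 cells per well.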
Numbers without * were called inactive. Unless noted, calls follow the shape of the dose curve; as a rule, active = well fitted curve in the direction sought with a large enough effect; inconclusive = small, poorly fitted or top-dose-only effect, or another doubt; inactive = no such curve, though single readings can be large; an effect the other way counts as inactive or inconclusive.

Results for Cc1ccc(-n2nc3ccc(N)cc3n2)cc1 ?
IL1B secr inh: 24; Vif-APOBEC3G blk: 1%; Vif-A3F inh: -5%; MCF10A rerep: inconclusive; SW480 rereplic: 16µM*; Giardia killer: -14

What do the screens show for `Cc1cccc(N2CCN(C(=O)C3CCCN(S(=O)(=O)c4ccc5c(c4)oc(=O)n5C)C3)CC2)c1C` (centres undefined)?
Vif-APOBEC3G blk: 1%; Vif-A3F inh: -4%

How did O=C(Nc1ccccc1)C1=C[C@H](c2ccc(C(F)(F)F)cc2)C[C@H](OCc2ccc(CO)cc2)O1 do in these assays?
IL1B secr inh: inconclusive; Vif-APOBEC3G blk: 0%; Vif-A3F inh: -4%; MCF10A rerep: 26µM*; SW480 rereplic: 1%; Giardia killer: 2

How did CCCCC(=O)Nc1cccc(-c2csc(-c3ccccc3)n2)c1 do in these assays?
IL1B secr inh: -79*; Vif-APOBEC3G blk: -2%; Vif-A3F inh: 1%; MCF10A rerep: 26µM*; SW480 rereplic: inconclusive; Giardia killer: 3

Results for CCCNCC1C(Oc2ccc(Cl)cc2)C(=O)N1c1ccccc1C (centres undefined) ?
IL1B secr inh: -52*; Vif-APOBEC3G blk: 1%; Vif-A3F inh: inconclusive; MCF10A rerep: 2%; SW480 rereplic: -3%; Giardia killer: 1

Results for COc1ccc(-c2coc3cc4oc(=O)cc(C)c4cc23)cc1F ?
IL1B secr inh: -8; Vif-APOBEC3G blk: -7%; Vif-A3F inh: -11%; MCF10A rerep: 5.2µM*; SW480 rereplic: inconclusive; Giardia killer: -6

How did COc1ccc(CN2CC(=O)N3[C@H]4c5ccc(OC)cc5OC[C@@H]4[C@H](c4ccccc4)[C@]3(C)C2=O)cc1 do in these assays?
IL1B secr inh: -19; Vif-APOBEC3G blk: 0%; Vif-A3F inh: -6%; MCF10A rerep: inconclusive; SW480 rereplic: -6%; Giardia killer: 12

How did Cc1ccc(Cn2c(CN3CCN(c4cccc(Cl)c4)CC3)nc3c2c(=O)n(C)c(=O)n3C)cc1 do in these assays?
Vif-APOBEC3G blk: 4%; Vif-A3F inh: 0%

Results for C[C@@]12C(=O)Nc3cc(Cl)ccc3C(=O)N1[C@H]1c3cc(Cl)ccc3OC[C@@H]1[C@@H]2c1ccccc1 ?
IL1B secr inh: -13; Vif-APOBEC3G blk: -22%; Vif-A3F inh: -8%; MCF10A rerep: inconclusive; SW480 rereplic: inconclusive; Giardia killer: 7

Results for O=c1[nH]c(-c2cccnc2)nc2sc(-c3ccccc3)cc12 ?
IL1B secr inh: 16; Vif-APOBEC3G blk: inconclusive; Vif-A3F inh: -4%; MCF10A rerep: 1.3µM*; SW480 rereplic: 3.7µM*; Giardia killer: -1

How did COc1ccc(C(=O)C2CCCN(Cc3cccn3-c3ccccn3)C2)c(OC)c1 (centres undefined) do in these assays?
IL1B secr inh: -93*; Vif-APOBEC3G blk: 7%; Vif-A3F inh: 17%; MCF10A rerep: 28%; SW480 rereplic: 6%; Giardia killer: 10

What do the screens show for `O=C(CSC1=NCCN1)Nc1cccc(C(F)(F)F)c1`?
IL1B secr inh: -99*; Vif-APOBEC3G blk: -26%; Vif-A3F inh: -2%; MCF10A rerep: inconclusive; SW480 rereplic: 6%; Giardia killer: 14

How did Cc1ccc(S(=O)(=O)Oc2ccc(/C=N/NC(=O)c3nn(C)cc3Cl)cc2)cc1 do in these assays?
IL1B secr inh: 0; Vif-APOBEC3G blk: 0%; Vif-A3F inh: 1%; MCF10A rerep: 14%; SW480 rereplic: 2%; Giardia killer: -2

How did O=C(N/N=C/c1cccc2ccccc12)c1ccccc1Cl do in these assays?
IL1B secr inh: -51*; Vif-APOBEC3G blk: -10%; Vif-A3F inh: -1%; MCF10A rerep: 13%; SW480 rereplic: -2%; Giardia killer: -6

Results for C=CC[C@@H](CC(=O)N(CCO)Cc1ccccc1)C(=O)N[C@@H](COC(=O)[C@H](CC=C)CC(=O)OC(C)(C)C)Cc1c[nH]c2ccccc12 ?
IL1B secr inh: -72*; Vif-APOBEC3G blk: -14%; Vif-A3F inh: 2%; MCF10A rerep: 14%; SW480 rereplic: inconclusive; Giardia killer: 9

Results for CCOC(=O)c1c(C)[nH]c(C)c1S(=O)(=O)N(C)CC(=O)Nc1ccc(C)cc1C ?
Vif-APOBEC3G blk: 1%; Vif-A3F inh: 5%

Results for NNC(=O)CNC(c1ccccc1)c1cc(Br)ccc1N (centres undefined) ?
IL1B secr inh: -72*; Vif-APOBEC3G blk: 4%; Vif-A3F inh: -7%; MCF10A rerep: 0%; SW480 rereplic: -6%; Giardia killer: -3

Source: PubChem BioAssay (National Center for Advancing Translational Sciences (NCATS))
